According to the supplement of paper PMC10646978:
± gives the standard deviation.

Test system: RAW-Dual (murine macrophage reporter line)
Assay: IRF reporter (Lucia luciferase) activity fold change vs agonist alone; higher = enhanced IRF activity
Details: modulator concentration 10 µM; agonist: LPS 0.1 ug/mL
Outline: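 Compound reached 10 μM final in each well by pin transfer, onto RAW-Dual murine macrophage reporter cells seeded at 50 000 per well in 384-well plates. After 1 hour at 37 °C, the cells were stimulated overnight with a PRR agonist. SEAP in the supernatant was read with QUANTI-Blue at 620 nm absorbance for NF-κB, and Lucia luciferase was read with QUANTI-Luc luminescence for IRF. Each signal was turned into fold change against the mean agonist-only control on the same plate, and two replicate plates were averaged with propagated errors.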

| Compound | IRF reporter |
| --- | --- |
| O=C1C(N2CCC(O)C2)CCN1CC(F)(F)F (centres undefined) | 1.22 ± 0.079 |
| Fc1ccc(CN2CCc3c([nH]c4ccccc34)C2)c(F)c1 | 1.32 ± 0.2 |
| O=C(NCCCn1ccc2cccnc21)c1nc2ccccc2s1 | 0.942 ± 0.22 |
| CCn1cc(C(=O)O)c(=O)c2cc(F)c(N3CCN(C)CC3)cc21.CS(=O)(=O)O | 1.45 ± 0.12 |

Same assay, conditions: modulator concentration 10 µM; agonist: MPLA […]

| Compound | IRF reporter |
| --- | --- |
| CC(C(=O)O)c1ccc(C(=O)c2cccs2)cc1 (centres undefined) | 1.23 ± 0.14 |
| CCOC(=O)Nc1ccc(NCc2ccc(F)cc2)nc1N.O=C(O)/C=C/C(=O)O | 1.12 ± 0.09 |
| O=C(NC1CCCCCC1)c1ccc([N+](=O)[O-])cc1Cl | 1.08 ± 0.13 |
| Cc1cc(CCNC(=O)c2nc3ccccc3s2)nn1C | 0.943 ± 0.29 |
| CCC(=O)Nc1ccc(S(=O)(=O)N2CCC(Oc3ncnc(CC)c3F)C2)c(C)c1 (centres undefined) | 1.34 ± 0.4 |
| Cl.O=S(=O)(c1cccc2cnccc12)N1CCCNCC1 | 0.558 ± 0.083 |
| N#CC(=Cc1ccc(-c2ccc(Cl)cc2)o1)C(N)=O | 1.63 ± 0.18 |
| O=C1CC(c2ccc(O)cc2)Oc2cc(O)cc(O)c21 (centres undefined) | 1.13 ± 0.11 |
| Cc1noc(C)c1CN1CCC(C(F)(F)F)CC1.Cl | 1.6 ± 0.52 |
| Cc1cccc(OCCCOc2cccc3cccnc23)c1C | 1.7 ± 0.22 |
| COC(=O)C1C(=O)C(=CNc2ccccc2C)C(=O)CC1(C)C (centres undefined) | 1.08 ± 0.2 |
| Cc1ccc(-c2ncnn2-c2ccc(Cl)cc2)cc1 | 1.4 ± 0.15 |
| COc1ccnc(CS(=O)c2nc3ccc(OC(F)F)cc3[nH]2)c1OC (centres undefined) | 1.15 ± 0.15 |
| Cc1cc(OC2CN(C(=O)Cn3cnc4ccccc43)C2)cc(=O)n1C1CC1 | 0.955 ± 0.092 |
| COc1ccc(-c2ccc(OCCNC(=O)Cc3ccc(Br)cc3)nn2)cc1 | 1.07 ± 0.31 |
| CCS(=O)(=O)N1CCC2(CC1)NC(=O)N(CCOc1ccccc1)C2=O | 1.58 ± 0.61 |
| Cc1nc2ccc(CN(C)c3ccc(C(=O)N[C@@H](CCC(=O)O)C(=O)O)s3)cc2c(=O)[nH]1 | 1.07 ± 0.12 |
| COc1ccc(Cc2nnc(C3CCN(S(C)(=O)=O)CC3)s2)cc1 | 1.09 ± 0.13 |
| NC(=O)CN1C(=O)C2C3c4ccccc4C(c4ccccc43)C2C1=O (centres undefined) | 0.976 ± 0.15 |
| CCOc1ccc(OCCCCOc2cccc(C)c2)cc1 | 1.07 ± 0.068 |

| Compound | IRF reporter |
| --- | --- |
| O=C(CCc1csc(NC(=O)c2ccco2)n1)Nc1ccc(Cl)cc1 | 1.55 ± 0.43 |
| COc1ccc(Nc2nc(Nc3ccc4ncccc4c3)nc(N3CCOCC3)n2)cc1 | 2.74 ± 0.57 |
| O=C(NC12CC3CC(CC(C3)C1)C2)N1CCOCC1 | 1.32 ± 0.17 |
| CC[C@H](C)C(=O)O[C@H]1C[C@@H](C)C=C2C=C[C@H](C)[C@H](CC[C@@H]3C[C@@H](O)CC(=O)O3)[C@H]21 | 0.776 ± 0.17 |
| CC(=O)Nc1ccc(NC(=S)NC(=O)C=Cc2ccc(Cl)cc2)cc1 | 0.787 ± 0.22 |
| COc1ccc(C=NNC(=O)CSc2nnc(-c3ccccc3)n2-c2ccccc2)cc1OC | 1 ± 0.076 |
| Cl.Fc1ccc(C2CCNCC2COc2ccc3c(c2)OCO3)cc1 (centres undefined) | 1.07 ± 0.15 |
| CCCOc1ccc(C=CC(=O)Nc2ccc(S(=O)(=O)Nc3ncccn3)cc2)cc1OC | 1.11 ± 0.23 |
| O=c1c(O)c(-c2cc(O)c(O)c(O)c2)oc2cc(O)cc(O)c12 | 1.01 ± 0.21 |
| CC(=NNC(=O)COc1ccc(Cl)cc1[N+](=O)[O-])c1cccc(Br)c1 | 1.19 ± 0.22 |
| CCCCCn1c(=O)[nH]c2cc(C(=O)N3CCN(C(=O)OCC)CC3)ccc2c1=O | 1.24 ± 0.14 |
| CC(C)(C)NCC(=O)Nc1ccc(S(N)(=O)=O)cc1 | 1.7 ± 0.2 |
| NC(=O)c1ccc(N2CCOCC2)c([N+](=O)[O-])c1 | 1.01 ± 0.1 |
| O=C(c1ccc(OC(F)(F)F)cc1)N1CCC(Oc2cccnn2)CC1 | 1.15 ± 0.087 |
| CC(NCCC(c1ccccc1)c1ccccc1)c1ccccc1.Cl (centres undefined) | 1 ± 0.13 |
| COc1ccc(CCN(C)CCCC(C#N)(c2ccc(OC)c(OC)c2)C(C)C)cc1OC.Cl (centres undefined) | 1.27 ± 0.12 |
| O=C1C(N2CCC(O)C2)CCN1CC(F)(F)F (centres undefined) | 1.24 ± 0.15 |
| Fc1ccc(CN2CCc3c([nH]c4ccccc34)C2)c(F)c1 | 1.21 ± 0.16 |
| O=C(NCCCn1ccc2cccnc21)c1nc2ccccc2s1 | 1.02 ± 0.15 |
| CCn1cc(C(=O)O)c(=O)c2cc(F)c(N3CCN(C)CC3)cc21.CS(=O)(=O)O | 1.17 ± 0.11 |

Test system: RAW-Dual (murine macrophage reporter line)
Assay: viability score (confluency relative to resting cells, overnight) (fraction); higher = more viable, active = viable (0.7 or more)
Details: modulator concentration 10 µM
Outline: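 RAW-Dual macrophages in 384-well plates were treated overnight with compound at 10 μM final. IncuCyte imaging recorded confluency, and IncuCyte software built two confluency masks across every imaged well. The viability score expresses confluency relative to resting cells and was judged against a cutoff, which a compound met only if both masks exceeded 70% of resting cells.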

| Compound | viability score |
| --- | --- |
| CC(C(=O)O)c1ccc(C(=O)c2cccs2)cc1 (centres undefined) | 1.01 (active) |
| CCOC(=O)Nc1ccc(NCc2ccc(F)cc2)nc1N.O=C(O)/C=C/C(=O)O | 0.977 (active) |
| O=C(NC1CCCCCC1)c1ccc([N+](=O)[O-])cc1Cl | 0.983 (active) |
| Cc1cc(CCNC(=O)c2nc3ccccc3s2)nn1C | 1 (active) |
| CCC(=O)Nc1ccc(S(=O)(=O)N2CCC(Oc3ncnc(CC)c3F)C2)c(C)c1 (centres undefined) | 0.992 (active) |
| Cl.O=S(=O)(c1cccc2cnccc12)N1CCCNCC1 | 0.992 (active) |
| N#CC(=Cc1ccc(-c2ccc(Cl)cc2)o1)C(N)=O | 1.02 (active) |
| O=C1CC(c2ccc(O)cc2)Oc2cc(O)cc(O)c21 (centres undefined) | 1 (active) |
| Cc1noc(C)c1CN1CCC(C(F)(F)F)CC1.Cl | 0.937 (active) |
| Cc1cccc(OCCCOc2cccc3cccnc23)c1C | 0.978 (active) |
| COC(=O)C1C(=O)C(=CNc2ccccc2C)C(=O)CC1(C)C (centres undefined) | 1.03 (active) |
| Cc1ccc(-c2ncnn2-c2ccc(Cl)cc2)cc1 | 1.01 (active) |
| COc1ccnc(CS(=O)c2nc3ccc(OC(F)F)cc3[nH]2)c1OC (centres undefined) | 0.999 (active) |
| Cc1cc(OC2CN(C(=O)Cn3cnc4ccccc43)C2)cc(=O)n1C1CC1 | 0.997 (active) |
| COc1ccc(-c2ccc(OCCNC(=O)Cc3ccc(Br)cc3)nn2)cc1 | 1 (active) |
| CCS(=O)(=O)N1CCC2(CC1)NC(=O)N(CCOc1ccccc1)C2=O | 0.989 (active) |
| Cc1nc2ccc(CN(C)c3ccc(C(=O)N[C@@H](CCC(=O)O)C(=O)O)s3)cc2c(=O)[nH]1 | 1 (active) |
| COc1ccc(Cc2nnc(C3CCN(S(C)(=O)=O)CC3)s2)cc1 | 0.994 (active) |
| NC(=O)CN1C(=O)C2C3c4ccccc4C(c4ccccc43)C2C1=O (centres undefined) | 0.995 (active) |
| CCOc1ccc(OCCCCOc2cccc(C)c2)cc1 | 1.01 (active) |

| Compound | viability score |
| --- | --- |
| O=C(CCc1csc(NC(=O)c2ccco2)n1)Nc1ccc(Cl)cc1 | 0.974 (active) |
| COc1ccc(Nc2nc(Nc3ccc4ncccc4c3)nc(N3CCOCC3)n2)cc1 | 0.904 (active) |
| O=C(NC12CC3CC(CC(C3)C1)C2)N1CCOCC1 | 0.967 (active) |
| CC[C@H](C)C(=O)O[C@H]1C[C@@H](C)C=C2C=C[C@H](C)[C@H](CC[C@@H]3C[C@@H](O)CC(=O)O3)[C@H]21 | 0.238 (inactive) |
| CC(=O)Nc1ccc(NC(=S)NC(=O)C=Cc2ccc(Cl)cc2)cc1 | 0.991 (active) |
| COc1ccc(C=NNC(=O)CSc2nnc(-c3ccccc3)n2-c2ccccc2)cc1OC | 0.996 (active) |
| Cl.Fc1ccc(C2CCNCC2COc2ccc3c(c2)OCO3)cc1 (centres undefined) | 0.968 (active) |
| CCCOc1ccc(C=CC(=O)Nc2ccc(S(=O)(=O)Nc3ncccn3)cc2)cc1OC | 1.01 (active) |
| O=c1c(O)c(-c2cc(O)c(O)c(O)c2)oc2cc(O)cc(O)c12 | 0.908 (active) |
| CC(=NNC(=O)COc1ccc(Cl)cc1[N+](=O)[O-])c1cccc(Br)c1 | 1 (active) |
| CCCCCn1c(=O)[nH]c2cc(C(=O)N3CCN(C(=O)OCC)CC3)ccc2c1=O | 0.974 (active) |
| CC(C)(C)NCC(=O)Nc1ccc(S(N)(=O)=O)cc1 | 0.997 (active) |
| NC(=O)c1ccc(N2CCOCC2)c([N+](=O)[O-])c1 | 0.993 (active) |
| O=C(c1ccc(OC(F)(F)F)cc1)N1CCC(Oc2cccnn2)CC1 | 1.01 (active) |
| CC(NCCC(c1ccccc1)c1ccccc1)c1ccccc1.Cl (centres undefined) | 0.204 (inactive) |
| COc1ccc(CCN(C)CCCC(C#N)(c2ccc(OC)c(OC)c2)C(C)C)cc1OC.Cl (centres undefined) | 0.977 (active) |
| O=C1C(N2CCC(O)C2)CCN1CC(F)(F)F (centres undefined) | 1.01 (active) |
| Fc1ccc(CN2CCc3c([nH]c4ccccc34)C2)c(F)c1 | 0.212 (inactive) |
| O=C(NCCCn1ccc2cccnc21)c1nc2ccccc2s1 | 1 (active) |
| CCn1cc(C(=O)O)c(=O)c2cc(F)c(N3CCN(C)CC3)cc21.CS(=O)(=O)O | 0.986 (active) |
